Results: paper PMC7862700, “An all-to-all approach to the identification of sequence-specific readers for epigenetic DNA modifications on cytosine”

How the values were obtained:
Test in all cases: DAPPL (digital affinity profiling via proximity ligation, sequencing); 10 mM Tris-HCl pH 7.5, 50 mM NaCl, 1 mM DTT, 4% glycerol, room temperature, 30 min; GST-TFs on glutathione beads, 16-mer random dsDNA library, 0.1% formaldehyde crosslink after washing; high values mean tight binding
FEV = molecular target: T1, FEV (Homo sapiens, UniProt Q99581 1-238); conditions: protein: recombinant; tags: N-terminal GST; dsDNA, one strand shown
T1 sequence: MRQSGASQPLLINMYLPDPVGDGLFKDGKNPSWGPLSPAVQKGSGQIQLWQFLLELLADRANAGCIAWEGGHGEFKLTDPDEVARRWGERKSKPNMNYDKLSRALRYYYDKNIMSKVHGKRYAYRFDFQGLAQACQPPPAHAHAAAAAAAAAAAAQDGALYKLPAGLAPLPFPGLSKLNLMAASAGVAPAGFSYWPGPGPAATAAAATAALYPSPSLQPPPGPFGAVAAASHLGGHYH
Procedure, shortened: (§1)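 After expression in yeast as GST fusions, human transcription factors were bound to glutathione beads, DNA-barcoded and mixed with a tag-only sample. The pools were incubated with 200 nmole of a 16-mer random double-stranded DNA library in Tris/NaCl/DTT/glycerol buffer (30 min, room temperature), washed and crosslinked with 0.1% formaldehyde. Proximity ligation with BsaI/T4 ligase ran for 1 h at 37 °C, before PCR amplification and sequencing on an Illumina NextSeq500. Binding signal is a hexamer's read frequency for a factor divided by its frequency for the tag-only sample.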

ETV5 = ETV5 (Homo sapiens, UniProt P41161 1-510); conditions: protein: recombinant; tags: N-terminal GST; dsDNA, one strand shown
Procedure, shortened: as §1

HSF1 = HSF1 (Homo sapiens, UniProt Q00613 1-529); conditions: protein: recombinant; tags: N-terminal GST; chain copies: 3; dsDNA, one strand shown
Procedure, shortened: as §1

SPIC = molecular target: T2, SPIC (Homo sapiens, UniProt Q8N5J4 1-248); conditions: protein: recombinant; tags: N-terminal GST; dsDNA, one strand shown
T2 sequence: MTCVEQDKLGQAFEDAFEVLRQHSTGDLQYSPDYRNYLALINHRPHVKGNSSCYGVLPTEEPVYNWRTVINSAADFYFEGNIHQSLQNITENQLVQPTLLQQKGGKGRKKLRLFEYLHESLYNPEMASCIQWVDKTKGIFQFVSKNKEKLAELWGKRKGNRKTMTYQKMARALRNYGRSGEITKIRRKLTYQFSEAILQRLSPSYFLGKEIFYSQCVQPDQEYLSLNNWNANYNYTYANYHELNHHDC
Procedure, shortened: as §1

ELF4 = ELF4 (Homo sapiens, UniProt Q99607 1-663); conditions: protein: recombinant; tags: N-terminal GST; dsDNA, one strand shown
Procedure, shortened: as §1

ELK4 = molecular target: T3, ELK4 (Homo sapiens, UniProt P28324-2 1-405); conditions: protein: recombinant; tags: N-terminal GST; dsDNA, one strand shown
T3 sequence: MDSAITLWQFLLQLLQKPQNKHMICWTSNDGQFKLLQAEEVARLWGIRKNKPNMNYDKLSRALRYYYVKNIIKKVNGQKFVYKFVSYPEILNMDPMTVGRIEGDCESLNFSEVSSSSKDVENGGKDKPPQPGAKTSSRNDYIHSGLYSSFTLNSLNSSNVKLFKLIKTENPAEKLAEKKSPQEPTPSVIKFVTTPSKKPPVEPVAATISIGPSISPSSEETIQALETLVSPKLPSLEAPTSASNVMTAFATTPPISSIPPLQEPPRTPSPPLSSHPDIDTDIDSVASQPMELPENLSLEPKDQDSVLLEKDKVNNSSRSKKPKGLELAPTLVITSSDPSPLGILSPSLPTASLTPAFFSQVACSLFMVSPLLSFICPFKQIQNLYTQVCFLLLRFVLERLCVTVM
Procedure, shortened: as §1

ETV2 = molecular target: T4, ETV2 (Homo sapiens, UniProt O00321 1-342); conditions: protein: recombinant; tags: N-terminal GST; dsDNA, one strand shown
T4 sequence: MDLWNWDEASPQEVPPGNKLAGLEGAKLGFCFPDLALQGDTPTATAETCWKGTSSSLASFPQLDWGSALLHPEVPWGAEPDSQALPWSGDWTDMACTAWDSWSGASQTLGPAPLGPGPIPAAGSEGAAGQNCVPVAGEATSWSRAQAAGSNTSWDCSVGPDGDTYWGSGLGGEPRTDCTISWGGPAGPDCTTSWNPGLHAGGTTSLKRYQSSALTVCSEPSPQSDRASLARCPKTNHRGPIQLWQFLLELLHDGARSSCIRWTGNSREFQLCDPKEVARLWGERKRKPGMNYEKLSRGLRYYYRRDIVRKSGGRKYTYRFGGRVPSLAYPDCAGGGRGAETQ
Procedure, shortened: as §1

ELF3 = molecular target: T5, ELF3 (Homo sapiens, UniProt P78545 1-371); conditions: protein: recombinant; tags: N-terminal GST; dsDNA, one strand shown
T5 sequence: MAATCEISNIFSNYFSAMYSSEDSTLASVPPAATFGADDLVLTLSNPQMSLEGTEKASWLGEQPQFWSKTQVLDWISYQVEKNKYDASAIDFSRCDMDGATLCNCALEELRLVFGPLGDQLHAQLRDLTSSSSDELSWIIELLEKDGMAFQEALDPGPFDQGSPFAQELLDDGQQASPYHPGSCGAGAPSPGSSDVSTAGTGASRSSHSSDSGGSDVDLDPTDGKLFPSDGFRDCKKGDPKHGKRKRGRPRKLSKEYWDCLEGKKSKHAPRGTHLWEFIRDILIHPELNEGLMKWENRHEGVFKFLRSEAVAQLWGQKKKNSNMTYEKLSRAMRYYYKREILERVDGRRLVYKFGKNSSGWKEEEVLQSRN
Procedure, shortened: as §1

CRX = CRX (Homo sapiens, UniProt O43186 1-299); conditions: protein: recombinant; tags: N-terminal GST; dsDNA, one strand shown
Procedure, shortened: as §1

ETV1 = ETV1 (Homo sapiens, UniProt P50549 1-477); conditions: protein: recombinant; tags: N-terminal GST; dsDNA, one strand shown
Procedure, shortened: as §1

ERF = molecular target: T6, ERF (Homo sapiens, UniProt P50548 1-548); conditions: protein: recombinant; tags: N-terminal GST; dsDNA, one strand shown
T6 sequence: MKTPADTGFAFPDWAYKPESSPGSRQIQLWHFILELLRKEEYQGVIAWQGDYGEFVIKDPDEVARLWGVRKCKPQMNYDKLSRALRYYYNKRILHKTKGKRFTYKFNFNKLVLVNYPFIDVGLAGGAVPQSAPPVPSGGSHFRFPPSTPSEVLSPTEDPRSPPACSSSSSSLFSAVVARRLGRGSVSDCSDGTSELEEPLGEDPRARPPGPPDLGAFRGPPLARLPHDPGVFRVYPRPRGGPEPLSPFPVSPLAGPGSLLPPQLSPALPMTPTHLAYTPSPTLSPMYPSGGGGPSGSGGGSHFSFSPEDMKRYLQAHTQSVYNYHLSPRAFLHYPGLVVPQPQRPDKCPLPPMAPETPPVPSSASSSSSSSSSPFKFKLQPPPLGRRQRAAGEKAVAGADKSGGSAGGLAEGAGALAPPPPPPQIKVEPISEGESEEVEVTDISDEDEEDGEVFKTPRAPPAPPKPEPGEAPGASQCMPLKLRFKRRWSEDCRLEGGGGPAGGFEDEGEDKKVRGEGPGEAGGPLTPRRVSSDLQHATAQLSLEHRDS
Procedure, shortened: as §1

ETV3L = molecular target: T7, ETV3L (Homo sapiens, UniProt Q6ZN32 1-361); conditions: protein: recombinant; tags: N-terminal GST; dsDNA, one strand shown
T7 sequence: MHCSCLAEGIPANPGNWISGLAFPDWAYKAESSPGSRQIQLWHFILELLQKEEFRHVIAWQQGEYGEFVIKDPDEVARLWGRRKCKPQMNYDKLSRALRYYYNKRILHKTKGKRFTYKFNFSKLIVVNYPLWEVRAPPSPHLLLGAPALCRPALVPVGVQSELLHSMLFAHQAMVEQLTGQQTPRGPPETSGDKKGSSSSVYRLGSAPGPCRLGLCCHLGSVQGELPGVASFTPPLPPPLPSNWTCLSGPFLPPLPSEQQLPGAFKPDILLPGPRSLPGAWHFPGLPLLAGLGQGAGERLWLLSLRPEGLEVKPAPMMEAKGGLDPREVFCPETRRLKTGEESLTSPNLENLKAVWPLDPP
Procedure, shortened: as §1

ETS2 = molecular target: T8, ETS2 (Homo sapiens, UniProt P15036 1-469); conditions: protein: recombinant; tags: N-terminal GST; dsDNA, one strand shown
T8 sequence: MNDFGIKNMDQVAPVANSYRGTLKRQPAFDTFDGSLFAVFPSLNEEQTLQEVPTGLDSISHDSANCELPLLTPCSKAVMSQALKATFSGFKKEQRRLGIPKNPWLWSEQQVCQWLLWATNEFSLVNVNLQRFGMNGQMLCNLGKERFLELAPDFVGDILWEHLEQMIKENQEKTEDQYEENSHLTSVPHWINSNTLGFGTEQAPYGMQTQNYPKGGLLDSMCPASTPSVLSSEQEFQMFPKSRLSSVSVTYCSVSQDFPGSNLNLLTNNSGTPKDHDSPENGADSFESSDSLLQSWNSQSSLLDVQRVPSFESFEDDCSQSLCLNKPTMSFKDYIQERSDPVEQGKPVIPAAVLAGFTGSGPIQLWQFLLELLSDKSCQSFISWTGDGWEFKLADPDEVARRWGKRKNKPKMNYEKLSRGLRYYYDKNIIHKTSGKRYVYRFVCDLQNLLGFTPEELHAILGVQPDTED
Procedure, shortened: as §1

SPDEF = molecular target: T9, SPDEF (Homo sapiens, UniProt O95238 1-335); conditions: protein: recombinant; tags: N-terminal GST; dsDNA, one strand shown
T9 sequence: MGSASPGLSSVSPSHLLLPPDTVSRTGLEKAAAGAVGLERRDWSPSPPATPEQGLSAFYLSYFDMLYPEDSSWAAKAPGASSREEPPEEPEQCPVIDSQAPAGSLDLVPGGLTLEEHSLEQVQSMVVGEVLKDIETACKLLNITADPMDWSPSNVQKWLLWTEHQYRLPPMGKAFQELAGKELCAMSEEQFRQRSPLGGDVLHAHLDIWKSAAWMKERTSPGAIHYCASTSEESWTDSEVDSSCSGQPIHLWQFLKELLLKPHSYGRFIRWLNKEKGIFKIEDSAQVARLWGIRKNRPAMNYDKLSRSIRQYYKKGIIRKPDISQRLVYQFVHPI
Procedure, shortened: as §1

ETV7 = molecular target: T10, ETV7 (Homo sapiens, UniProt Q9Y603 1-341); conditions: protein: recombinant; tags: N-terminal GST; dsDNA, one strand shown
T10 sequence: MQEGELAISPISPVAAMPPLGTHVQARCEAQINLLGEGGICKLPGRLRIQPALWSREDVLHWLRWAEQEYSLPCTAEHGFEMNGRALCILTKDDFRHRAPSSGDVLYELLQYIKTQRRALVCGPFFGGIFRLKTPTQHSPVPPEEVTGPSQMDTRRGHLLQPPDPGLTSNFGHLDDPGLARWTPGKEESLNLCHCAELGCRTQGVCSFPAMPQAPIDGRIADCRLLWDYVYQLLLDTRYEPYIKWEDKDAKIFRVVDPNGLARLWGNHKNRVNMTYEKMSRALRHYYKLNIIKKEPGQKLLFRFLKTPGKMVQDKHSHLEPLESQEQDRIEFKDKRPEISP
Procedure, shortened: as §1

ELF5 = molecular target: T11, ELF5 (Homo sapiens, UniProt Q9UKW6-2 1-255); conditions: protein: recombinant; tags: N-terminal GST; dsDNA, one strand shown
T11 sequence: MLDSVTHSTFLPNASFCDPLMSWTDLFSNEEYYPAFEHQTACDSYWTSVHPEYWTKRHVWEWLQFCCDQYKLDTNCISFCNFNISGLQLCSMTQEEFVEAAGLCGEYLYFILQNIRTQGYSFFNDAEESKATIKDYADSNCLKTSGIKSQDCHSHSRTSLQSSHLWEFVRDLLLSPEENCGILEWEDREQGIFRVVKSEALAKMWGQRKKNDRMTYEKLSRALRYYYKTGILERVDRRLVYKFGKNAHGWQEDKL
Procedure, shortened: as §1

ETV3 = molecular target: T12, ETV3 (Homo sapiens, UniProt P41162-2 1-143); conditions: protein: recombinant; tags: N-terminal GST; dsDNA, one strand shown
T12 sequence: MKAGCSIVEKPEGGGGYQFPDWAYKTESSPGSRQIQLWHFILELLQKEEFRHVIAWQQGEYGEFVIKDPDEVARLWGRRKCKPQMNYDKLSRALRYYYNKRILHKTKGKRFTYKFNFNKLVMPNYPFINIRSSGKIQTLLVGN
Procedure, shortened: as §1

ETV6 = ETV6 (Homo sapiens, UniProt P41212 1-452); conditions: protein: recombinant; tags: N-terminal GST; dsDNA, one strand shown
Procedure, shortened: as §1

Sequence of ELF4 (Q99607 whole entry): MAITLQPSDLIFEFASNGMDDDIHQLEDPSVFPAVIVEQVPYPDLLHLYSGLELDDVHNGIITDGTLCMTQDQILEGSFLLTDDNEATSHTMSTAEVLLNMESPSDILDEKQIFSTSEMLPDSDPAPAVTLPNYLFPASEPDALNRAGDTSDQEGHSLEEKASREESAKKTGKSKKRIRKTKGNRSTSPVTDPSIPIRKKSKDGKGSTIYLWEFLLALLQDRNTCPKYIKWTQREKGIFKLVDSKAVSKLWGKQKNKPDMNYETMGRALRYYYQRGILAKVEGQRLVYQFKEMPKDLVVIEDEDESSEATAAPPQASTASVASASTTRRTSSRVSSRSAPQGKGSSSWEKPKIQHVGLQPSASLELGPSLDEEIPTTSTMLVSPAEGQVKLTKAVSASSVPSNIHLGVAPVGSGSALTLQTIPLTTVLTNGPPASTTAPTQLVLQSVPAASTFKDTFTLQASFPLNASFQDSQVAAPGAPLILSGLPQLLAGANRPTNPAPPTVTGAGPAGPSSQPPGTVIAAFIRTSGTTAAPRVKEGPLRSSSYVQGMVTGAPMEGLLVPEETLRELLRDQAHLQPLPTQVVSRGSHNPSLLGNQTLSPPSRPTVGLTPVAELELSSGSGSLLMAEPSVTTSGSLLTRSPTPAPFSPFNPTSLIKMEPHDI
Sequence of HSF1 (Q00613 whole entry): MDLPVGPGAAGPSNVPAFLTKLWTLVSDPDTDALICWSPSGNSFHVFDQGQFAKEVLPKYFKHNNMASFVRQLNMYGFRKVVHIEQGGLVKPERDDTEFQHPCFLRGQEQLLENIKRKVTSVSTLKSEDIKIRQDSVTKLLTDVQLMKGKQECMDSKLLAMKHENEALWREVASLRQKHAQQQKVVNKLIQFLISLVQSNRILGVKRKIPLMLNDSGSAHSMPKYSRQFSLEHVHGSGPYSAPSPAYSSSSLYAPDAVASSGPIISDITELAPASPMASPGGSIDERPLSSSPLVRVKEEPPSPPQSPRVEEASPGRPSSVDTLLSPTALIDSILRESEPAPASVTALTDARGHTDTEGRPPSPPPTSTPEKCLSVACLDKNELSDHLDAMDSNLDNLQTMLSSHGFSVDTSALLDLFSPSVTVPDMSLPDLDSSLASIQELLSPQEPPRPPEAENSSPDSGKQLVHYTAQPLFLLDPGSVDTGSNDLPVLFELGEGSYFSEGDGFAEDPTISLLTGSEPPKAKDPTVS
Sequence of ETV1 (P50549 whole entry): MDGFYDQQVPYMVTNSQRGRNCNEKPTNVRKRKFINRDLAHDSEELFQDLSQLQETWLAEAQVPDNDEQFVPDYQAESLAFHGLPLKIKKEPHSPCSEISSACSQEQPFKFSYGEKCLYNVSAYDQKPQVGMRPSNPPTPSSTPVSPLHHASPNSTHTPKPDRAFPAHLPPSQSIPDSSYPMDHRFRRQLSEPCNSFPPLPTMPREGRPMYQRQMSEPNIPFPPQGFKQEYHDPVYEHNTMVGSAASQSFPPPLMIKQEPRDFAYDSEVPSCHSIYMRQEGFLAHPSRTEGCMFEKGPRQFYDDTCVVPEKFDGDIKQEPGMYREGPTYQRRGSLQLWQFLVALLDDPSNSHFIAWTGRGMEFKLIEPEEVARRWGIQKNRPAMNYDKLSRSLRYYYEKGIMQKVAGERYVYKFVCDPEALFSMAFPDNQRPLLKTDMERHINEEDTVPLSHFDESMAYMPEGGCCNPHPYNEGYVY
Sequence of ETV5 (P41161 whole entry): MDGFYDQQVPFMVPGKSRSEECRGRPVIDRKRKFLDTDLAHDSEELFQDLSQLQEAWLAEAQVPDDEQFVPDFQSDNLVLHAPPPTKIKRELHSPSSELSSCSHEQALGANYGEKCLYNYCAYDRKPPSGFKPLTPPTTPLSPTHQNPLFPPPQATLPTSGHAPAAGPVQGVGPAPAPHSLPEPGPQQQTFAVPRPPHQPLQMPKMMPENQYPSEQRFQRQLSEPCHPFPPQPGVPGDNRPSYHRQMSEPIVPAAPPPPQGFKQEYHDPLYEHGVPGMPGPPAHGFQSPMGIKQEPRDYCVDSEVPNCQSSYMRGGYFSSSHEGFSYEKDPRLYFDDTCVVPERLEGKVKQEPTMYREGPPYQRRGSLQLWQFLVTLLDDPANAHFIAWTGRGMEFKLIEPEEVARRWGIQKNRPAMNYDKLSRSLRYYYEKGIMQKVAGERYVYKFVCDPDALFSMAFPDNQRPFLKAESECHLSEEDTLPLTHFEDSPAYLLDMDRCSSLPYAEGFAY
Sequence of CRX (O43186 whole entry): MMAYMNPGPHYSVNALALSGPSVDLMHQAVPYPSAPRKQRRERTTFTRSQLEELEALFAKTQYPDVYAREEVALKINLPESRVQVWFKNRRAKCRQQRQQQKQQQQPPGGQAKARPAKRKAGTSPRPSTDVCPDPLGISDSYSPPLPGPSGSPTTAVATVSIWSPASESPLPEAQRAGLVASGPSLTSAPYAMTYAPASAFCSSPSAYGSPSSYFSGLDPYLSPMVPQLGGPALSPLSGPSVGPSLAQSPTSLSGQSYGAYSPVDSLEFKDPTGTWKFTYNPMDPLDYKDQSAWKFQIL
Sequence of ETV6 (P41212 whole entry): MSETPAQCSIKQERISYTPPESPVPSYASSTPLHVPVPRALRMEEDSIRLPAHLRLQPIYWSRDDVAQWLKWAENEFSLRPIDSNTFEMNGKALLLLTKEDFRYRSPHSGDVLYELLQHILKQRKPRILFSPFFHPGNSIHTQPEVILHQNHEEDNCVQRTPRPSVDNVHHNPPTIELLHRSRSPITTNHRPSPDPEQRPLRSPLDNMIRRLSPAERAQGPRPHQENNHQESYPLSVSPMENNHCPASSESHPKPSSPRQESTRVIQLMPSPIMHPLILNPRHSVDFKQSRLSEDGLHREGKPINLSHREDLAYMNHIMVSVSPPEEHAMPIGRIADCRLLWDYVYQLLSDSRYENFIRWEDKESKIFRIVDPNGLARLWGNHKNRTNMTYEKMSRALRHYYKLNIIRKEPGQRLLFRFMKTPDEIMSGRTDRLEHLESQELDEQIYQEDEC

For ATTGTT, the binding signal (FEV) was 1.52 fold enrichment (6-mer frequency, TF over GST control), the binding signal (ETV5) was 1.57 fold enrichment (6-mer frequency, TF over GST control) and the binding signal (HSF1) was 1.63 fold enrichment (6-mer frequency, TF over GST control). For the same sequence, the binding signal (SPIC) was 1.45 fold enrichment (6-mer frequency, TF over GST control), the binding signal (ELF4) was 1.41 fold enrichment (6-mer frequency, TF over GST control) and the binding signal (ELK4) was 1.4 fold enrichment (6-mer frequency, TF over GST control). For the same sequence, the binding signal (ETV2) was 1.57 fold enrichment (6-mer frequency, TF over GST control), the binding signal (ELF3) was 1.49 fold enrichment (6-mer frequency, TF over GST control) and the binding signal (CRX) was 1.55 fold enrichment (6-mer frequency, TF over GST control). For the same sequence, the binding signal (ETV1) was 1.47 fold enrichment (6-mer frequency, TF over GST control), the binding signal (ERF) was 1.65 fold enrichment (6-mer frequency, TF over GST control) and the binding signal (ETV3L) was 1.55 fold enrichment (6-mer frequency, TF over GST control). The binding signal (ETS2) was 1.47 fold enrichment (6-mer frequency, TF over GST control), the binding signal (SPDEF) was 1.46 fold enrichment (6-mer frequency, TF over GST control) and the binding signal (ETV7) was 1.47 fold enrichment (6-mer frequency, TF over GST control). The binding signal (ELF5) was 1.36 fold enrichment (6-mer frequency, TF over GST control), the binding signal (ETV3) was 1.56 fold enrichment (6-mer frequency, TF over GST control) and the binding signal (ETV6) was 1.51 fold enrichment (6-mer frequency, TF over GST control).
